{"source": "PubChem BioAssay (NCATS)", "key": {"[1]": {"biological_target": "Aldehyde dehydrogenase, mitochondrial (Homo sapiens) (UniProt P05091)", "experiment": "qHTS for Inhibitors of the Aldehyde Dehydrogenase Family (ALDH2) Validation screens (AID 2061302; active means well fitted inhibition curve with a large enough effect; title and protocol of this record describe different tests; further: potency means the concentration at half of the fitted maximal effect)", "conditions": "ALDH inhibition qHTS; series mostly up to 42.6 µM"}, "[2]": {"biological_target": "Aldehyde dehydrogenase, mitochondrial (Homo sapiens) (UniProt P05091)", "experiment": "qHTS for Inhibitors of the Aldehyde Dehydrogenase Family (ALDH2) Confirmatory screens (AID 2061303; active means well fitted inhibition curve with a large enough effect; title and protocol of this record describe different tests; further: potency means the concentration at half of the fitted maximal effect; nearly all actives have a fitted effect of over 45% in size)", "conditions": "ALDH inhibition qHTS; series mostly up to 45.4 µM"}, "[3]": {"experiment": "qHTS for Inhibitors of the Aldehyde Dehydrogenase Family (ALDH1A2, ALDH1A3, ALDH2, ALDH3A1) (AID 2061307); further: test system not described further here; potency means the concentration at half of the fitted maximal effect; nearly all actives have a fitted effect of over 50% in size", "conditions": "ALDH inhibition qHTS; series mostly up to 50.3 µM"}, "[4]": {"biological_target": "Aldehyde dehydrogenase, mitochondrial (Homo sapiens) (UniProt P05091)", "experiment": "qHTS for Inhibitors of the Aldehyde Dehydrogenase Family (ALDH2) Primary screen (AID 2061308); further: nearly all actives have a fitted effect of over 55% in size", "conditions": "ALDH2 enzyme inhibition qHTS, 1536-well; series mostly up to 56 µM"}, "[5]": {"biological_target": "Retinaldehyde dehydrogenase 3 (Homo sapiens) (UniProt P47895)", "experiment": "qHTS for Inhibitors of the Aldehyde Dehydrogenase Family (ALDH1A3) Confirmatory screens (AID 2061311); further: potency means the concentration at half of the fitted maximal effect; nearly all actives have a fitted effect of over 60% in size", "conditions": "ALDH inhibition qHTS; series mostly up to 46 µM"}, "[6]": {"biological_target": "Retinal dehydrogenase 2 (Homo sapiens) (UniProt O94788)", "experiment": "qHTS for Inhibitors of the Aldehyde Dehydrogenase Family (ALDH1A2) Confirmation screens (AID 2061314); further: potency means the concentration at half of the fitted maximal effect; nearly all actives have a fitted effect of over 65% in size", "conditions": "ALDH1A2 enzyme inhibition qHTS confirmation; series mostly up to 45.9 µM"}, "[7]": {"biological_target": "Aldehyde dehydrogenase 1A1 (Homo sapiens) (UniProt P00352)", "experiment": "qHTS for Inhibitors of the Aldehyde Dehydrogenase Family (ALDH1A1) Confirmatory screens (AID 2061316); further: potency means the concentration at half of the fitted maximal effect; nearly all actives have a fitted effect of over 65% in size", "conditions": "ALDH inhibition qHTS; series mostly up to 47.3 µM"}, "[8]": {"biological_target": "Cellular tumor antigen p53 (Homo sapiens) (UniProt P04637)", "sequence (P04637 whole entry, looked up)": "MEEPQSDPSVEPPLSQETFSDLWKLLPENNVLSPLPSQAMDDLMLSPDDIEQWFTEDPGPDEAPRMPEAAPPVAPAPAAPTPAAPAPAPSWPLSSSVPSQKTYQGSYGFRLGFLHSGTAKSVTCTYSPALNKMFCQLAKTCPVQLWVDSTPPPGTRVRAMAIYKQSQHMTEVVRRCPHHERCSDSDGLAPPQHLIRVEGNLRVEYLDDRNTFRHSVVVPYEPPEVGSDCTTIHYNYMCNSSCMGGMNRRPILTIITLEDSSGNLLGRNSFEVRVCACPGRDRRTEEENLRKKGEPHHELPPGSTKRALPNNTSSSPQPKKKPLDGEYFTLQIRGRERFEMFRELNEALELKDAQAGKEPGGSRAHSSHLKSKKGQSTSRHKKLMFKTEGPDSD", "experiment": "Primary qHTS for small molecule compounds that upregulate eGFP-tagged delta133p53alpha (in C-terminal) cells. (AID 2060324); further: potency means the concentration at half of the fitted maximal effect", "conditions": "NCI-H358 delta133p53alpha-eGFP (C-terminal tag), GFP fluorescence imaging, 24 h; series mostly up to 57.5 µM", "outline": "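NCI-H358 cells pre-induced 24 h with 100 ng/ml doxycycline to express delta133p53alpha-eGFP, then dosed in doxycycline-free medium for 24 h at 37C. Fixed, Hoechst-stained; GFP intensity by laser scanning cytometry, normalized to DMSO wells.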"}, "[9]": {"biological_target": "Retinaldehyde dehydrogenase 3 (Homo sapiens) (UniProt P47895)", "experiment": "qHTS for Inhibitors of the Aldehyde Dehydrogenase Family (ALDH1A3) Validation screen (AID 2061312); further: nearly all actives have a fitted effect of over 45% in size", "conditions": "ALDH1A3 enzyme inhibition qHTS validation, fluorescence; series mostly up to 84.7 µM"}, "[10]": {"experiment": "BET inhibitor-based combinations targeting novel dependencies in MECOM-rearranged (r) AML: MV-4-11 cell line (AID 2202233); further: nearly all actives have a fitted effect of over 45% in size", "conditions": "MV-4-11 AML viability, CellTiter-Glo luminescence, 48 h; series mostly up to 46 µM", "outline": "(§1)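 Seeding density was 500 cells/well, and drug exposure lasted 48 hr under standard culture conditions. Read-out used CellTiter-Glo reagent with a 15 min room-temperature incubation before luminescence measurement; AUC and Z-AUC summarize the normalized responses.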"}, "[11]": {"experiment": "BET inhibitor-based combinations targeting novel dependencies in MECOM-rearranged (r) AML: HNT-34 cell line (AID 2202234)", "conditions": "HNT-34 AML viability, CellTiter-Glo luminescence, 48 h; series mostly up to 46 µM", "outline": "as §1"}, "[12]": {"experiment": "BET inhibitor-based combinations targeting novel dependencies in MECOM-rearranged (r) AML: AML-191 cell line (AID 2202236)", "conditions": "AML-191 viability, CellTiter-Glo luminescence, 48 h; series mostly up to 46 µM", "outline": "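Readout: CellTiter-Glo luminescence. Exposure: 48 h, 11 concentrations, 500 cells/well. Metric: AUC and within-line Z-AUC after DMSO/empty-well normalization.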"}}, "note": "Inconclusive results are not listed. Where a call stands in place of a potency, no number is given. The source made the active and inactive calls. Unless noted, the call rests on the fitted dose curve; in most records, active means well fitted curve in the direction sought with a large enough effect; inconclusive means small, poorly fitted or top-dose-only effect, or another doubt; inactive means no such curve, though single readings can be large; an effect the other way counts as inactive or inconclusive. Wherever viability (% of control) is given: nearly all actives have a fitted effect of over 35% in size."}
{"smiles": "Cc1ccc(/C(=C\\CN2CCCC2)c2ccccn2)cc1", "values": [{"measurement": "Potency", "setting": "[1]", "result": "inactive"}]}
{"smiles": "CCOC(=O)C1CCN(c2ccc(NCc3ccc(-c4ccc(C#N)cc4)o3)cc2)CC1", "values": [{"measurement": "Potency", "setting": "[1]", "result": "0.355 µM (active)"}, {"measurement": "Potency", "setting": "[2]", "result": "0.0355 µM (active)"}, {"measurement": "Potency", "setting": "[3]", "result": "0.634 µM (active)"}, {"measurement": "Potency", "setting": "[4]", "result": "inactive"}, {"measurement": "Potency", "setting": "[5]", "result": "7.08 µM (active)"}, {"measurement": "Potency", "setting": "[6]", "result": "31.6 µM (active)"}, {"measurement": "Potency", "setting": "[7]", "result": "7.98 µM (active)"}]}
{"smiles": "COCCOC(=O)C1=C(C)NC(C)=C(C(=O)OC(C)C)C1c1cccc([N+](=O)[O-])c1", "note": "(stereo not given)", "values": [{"measurement": "Potency", "setting": "[8]", "result": "inactive"}, {"measurement": "Potency", "setting": "[1]", "result": "inactive"}, {"measurement": "Potency", "setting": "[9]", "result": "inactive"}]}
{"smiles": "NC/C=C/C(=O)O", "values": [{"measurement": "Potency", "setting": "[8]", "result": "inactive"}, {"measurement": "Potency", "setting": "[1]", "result": "inactive"}, {"measurement": "Potency", "setting": "[9]", "result": "inactive"}]}
{"smiles": "COc1ccc2c(c1)CCC1C2CC[C@@]2(C)C1CC[C@@H]2NCCCCCCN1C(=O)C=CC1=O", "note": "(stereo not given in full)", "values": [{"measurement": "Potency", "setting": "[8]", "result": "inactive"}, {"measurement": "Potency", "setting": "[1]", "result": "inactive"}, {"measurement": "Potency", "setting": "[9]", "result": "inactive"}]}
{"smiles": "O=c1c(-c2ccc(O)cc2)coc2cc(O[C@@H]3O[C@H](CO)[C@@H](O)[C@H](O)[C@H]3O)cc(O)c12", "values": [{"measurement": "Potency", "setting": "[1]", "result": "inactive"}]}
{"smiles": "COc1cc(-c2coc3cc(OCc4ccccc4)c(OC)c(O)c3c2=O)cc(O)c1OC", "values": [{"measurement": "Potency", "setting": "[1]", "result": "inactive"}]}
{"smiles": "O=C(O)C1=CCCN(CCON=C(c2ccccc2)c2ccccc2)C1", "values": [{"measurement": "Potency", "setting": "[8]", "result": "inactive"}, {"measurement": "Potency", "setting": "[9]", "result": "inactive"}]}
{"smiles": "CNCC[C@H](Oc1ccc(C(F)(F)F)cc1)c1ccccc1", "values": [{"measurement": "Potency", "setting": "[8]", "result": "inactive"}, {"measurement": "Potency", "setting": "[1]", "result": "inactive"}, {"measurement": "Potency", "setting": "[9]", "result": "inactive"}]}
{"smiles": "Cc1nnc(SCC2=C(C(=O)O)N3C(=O)[C@@H](NC(=O)Cn4cnnn4)[C@H]3SC2)s1", "values": [{"measurement": "Potency", "setting": "[1]", "result": "inactive"}]}
{"smiles": "O=C1NC(=O)c2cc(Nc3ccccc3)c(Nc3ccccc3)cc21", "values": [{"measurement": "Potency", "setting": "[8]", "result": "30.1 µM (active)"}, {"measurement": "Potency", "setting": "[9]", "result": "inactive"}]}
{"smiles": "CCN(CC)CCCC(C)Nc1ccnc2cc(Cl)ccc12", "note": "(stereo not given)", "values": [{"measurement": "viability, % of control", "setting": "[10]", "result": "101% [at 8.46 µM] (inactive)"}, {"measurement": "Potency", "setting": "[11]", "result": "5.39 µM (active)"}, {"measurement": "viability (% of control)", "setting": "[12]", "result": "95.1% [at 8.46 µM] (inactive)"}]}
